The source made the active and inactive calls. Unless noted, the rule behind the calls is not given here.
Tests used:
[1] = A549 cell viability effects, profiling panel, calcein-AM fluorescence, 48 h, basal (AID 1162); conditions: higher = more signal; note: test concentration not given here
[2] = adipocyte viability effects, profiling panel, cell-based, 3T3-L1 adipocytes, calcein-AM fluorescence, 48 h, basal (AID 1163); conditions: 3T3-L1 adipocytes viability, higher = more signal; note: test concentration not given here
[3] = HepG2 cell viability effects, profiling panel, calcein-AM fluorescence, 48 h, basal (AID 1164); conditions: higher = more signal; note: test concentration not given here
[4] = MM1S cell viability effects, profiling panel, calcein-AM fluorescence, 48 h, basal (AID 1165); conditions: higher = more signal;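 note: viability of MM1S multiple myeloma cells under basal unstimulated conditions; test concentration not given here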
[5] = basal RPMI8226 viability, no added stimulus, profiling panel, cell-based, calcein-AM fluorescence, 48 h, PK04 Diversity Set (AID 1166); conditions: RPMI8226 myeloma viability, higher = more signal;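 note: cells grown under basal conditions without added stimulus; test concentration not given here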
[6] = basal HepG2 mitochondrial membrane potential changes, profiling panel, cell-based, JC-1 fluorescence, 24 h, 100 nL compound (AID 1167); conditions: higher = more signal; note: test concentration not given here
[7] = basal 3T3-L1 adipocyte mitochondrial potential changes, profiling panel, cell-based, JC-1 fluorescence, 3T3-L1 adipocytes, 24 h, 100 nL compound (AID 1168); conditions: JC-1 mitochondrial fluorescence, higher = more signal, called active from +8 up or from −8 down; note: test concentration not given here
[8] = basal RPMI8226 mitochondrial membrane potential changes, profiling panel, cell-based, JC-1 fluorescence, 24 h, 100 nL compound (AID 1169); conditions: RPMI8226 myeloma, JC-1 mitochondrial potential fluorescence, higher = more signal; note: test concentration not given here
[9] = basal MM1S mitochondrial membrane potential changes, profiling panel, cell-based, JC-1 fluorescence, 24 h, 100 nL compound (AID 1170); conditions: higher = more signal; note: test concentration not given here
[10] = A549 lung cancer cell viability effects, profiling panel, resazurin fluorescence, 24 h, PK04 Diversity Set (AID 1171); conditions: higher = more signal, called active from +8 up or from −8 down; note: test concentration not given here
[11] = HepG2 liver cancer cell viability effects, profiling panel, resazurin fluorescence, 24 h, PK04 Diversity Set (AID 1172); conditions: higher = more signal; note: test concentration not given here
[12] = basal S. cerevisiae growth modulation, no modifier, primary screen, OD600, strain BY4716, 24 h, basal condition (AID 1173); conditions: OD600, 24 h, higher = more signal, called active from +8 up or from −8 down
[13] = MM1S myeloma cell viability, profiling panel, resazurin fluorescence, basal, 24 h, PK04 Diversity Set (AID 1174); conditions: higher = more signal, called active from +8 up or from −8 down;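 note: MM1S multiple myeloma cell line; test concentration not given here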
[14] = target: Dihydroorotate dehydrogenase (quinone), mitochondrial (Plasmodium falciparum (isolate 3D7)) (UniProt Q08210); test: PfDHODH enzyme inhibitors, primary screen, biochemical, C-terminal His tag, absorbance 600 nm (AID 1175); conditions: DCIP absorbance 600 nm, higher = more signal, called active from +8 up or from −8 down;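 note: recombinant parasite enzyme with a five histidine tag at its C terminus; test concentration not given here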
[15] = P. aeruginosa biofilm formation inhibitors, primary screen, strain PAO1, LB-PBS medium, absorbance 600 nm (AID 1176); note: test concentration not given here; conditions: P. aeruginosa PAO1 growth/biofilm, A600, 12 h; higher = more signal
[16] = S. cerevisiae RM11-1a growth modifiers, primary screen, strain RM11-1a, OD600, basal, 24 h (AID 1177); conditions: OD600, 24 h, higher = more signal, called active from +8 up or from −8 down;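 note: cultures grown under basal conditions with no added stressor; test concentration not given here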
[17] = E. coli acrAB mutant growth effects, primary screen, E. coli filamentation inducers, strain DRC39, OD650, 24 h (AID 1178); conditions: higher = more signal, called active from +8 up or from −8 down;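 note: growth measured as culture turbidity by optical density at 650 nm; test concentration not given here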
[18] = E. coli acrAB mutant growth effects, primary screen, E. coli filamentation inducers, strain DRC39, OD650, 48 h (AID 1179);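 note: screen aims at cell division blockers that make cells filament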; conditions: E. coli DRC39 delta-acrAB growth, higher = more signal, called active from +8 up or from −8 down
[19] = RPMI8226 myeloma cell viability, profiling panel, resazurin fluorescence, basal, 24 h, PK04 Diversity Set (AID 1180); conditions: higher = more signal;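 note: RPMI8826 multiple myeloma cell line at 5000 cells per well; test concentration not given here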
[20] = target: E3 ubiquitin-protein ligase XIAP (Homo sapiens) (UniProt P98170); test: XIAP binders, primary screen, biophysical, small-molecule microarray, fluorescence 635 nm (AID 1181); conditions: small-molecule microarray binding, higher = more signal;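 note: score merges 667 nm emission and signal to noise over triplicate slides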
E3 ubiquitin-protein ligase XIAP (Homo sapiens), sequence (P98170 whole entry, looked up): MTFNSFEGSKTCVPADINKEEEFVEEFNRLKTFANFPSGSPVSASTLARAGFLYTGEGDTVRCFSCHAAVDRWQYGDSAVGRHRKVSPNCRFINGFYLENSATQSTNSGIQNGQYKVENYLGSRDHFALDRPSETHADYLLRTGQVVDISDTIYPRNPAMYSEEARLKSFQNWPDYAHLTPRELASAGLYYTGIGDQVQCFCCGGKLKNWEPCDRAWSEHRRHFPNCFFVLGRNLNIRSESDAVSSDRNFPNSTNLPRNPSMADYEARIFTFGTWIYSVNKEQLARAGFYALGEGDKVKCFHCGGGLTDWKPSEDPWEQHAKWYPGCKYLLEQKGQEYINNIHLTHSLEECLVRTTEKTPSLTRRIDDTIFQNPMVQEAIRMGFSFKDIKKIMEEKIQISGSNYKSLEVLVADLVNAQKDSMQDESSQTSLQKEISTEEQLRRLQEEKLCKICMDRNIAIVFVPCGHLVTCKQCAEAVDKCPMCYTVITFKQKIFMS

Dihydroorotate dehydrogenase (quinone), mitochondrial (Plasmodium falciparum (isolate 3D7)), sequence (Q08210 whole entry, looked up): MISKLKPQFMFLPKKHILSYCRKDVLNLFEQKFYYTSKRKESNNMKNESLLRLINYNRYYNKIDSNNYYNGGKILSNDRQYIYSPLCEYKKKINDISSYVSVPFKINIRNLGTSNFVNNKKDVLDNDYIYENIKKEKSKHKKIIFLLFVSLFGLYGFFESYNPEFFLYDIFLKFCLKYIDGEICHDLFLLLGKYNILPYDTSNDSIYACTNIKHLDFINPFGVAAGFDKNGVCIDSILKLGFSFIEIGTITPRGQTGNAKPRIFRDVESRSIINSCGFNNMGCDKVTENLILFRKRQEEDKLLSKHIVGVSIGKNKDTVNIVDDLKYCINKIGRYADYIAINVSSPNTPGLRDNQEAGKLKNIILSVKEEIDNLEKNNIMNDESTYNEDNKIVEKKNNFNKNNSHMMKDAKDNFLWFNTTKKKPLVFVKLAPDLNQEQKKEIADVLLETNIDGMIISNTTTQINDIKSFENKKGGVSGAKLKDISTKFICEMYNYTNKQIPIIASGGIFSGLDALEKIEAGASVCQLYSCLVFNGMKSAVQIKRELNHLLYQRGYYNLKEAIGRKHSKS

Q: For CC(C)[C@H]1NC(=O)[C@@]23C(=O)N[C@@H](Cc4ccccc4)C2[C@H](C)[C@@]2(C)O[C@H]2C3/C=C/C/C=C\CNC(=O)[C@H](C)NC1=O (stereo not given in full), which z-score [1] is on record?
A: 0.011

Q: And the z-score [2]?
A: 0.657

Q: What about the z-score [3] of the same compound?
A: -0.614

Q: And the z-score [4]?
A: 0.434

Q: What about the z-score [5] of the same compound?
A: -0.938

Q: And the z-score [6]?
A: -0.458

Q: What about the z-score [7] of the same compound?
A: -0.0933 (inactive)

Q: What about the z-score [8] of the same compound?
A: 0.279

Q: And the z-score [9]?
A: 0.498

Q: What about the z-score [10] of the same compound?
A: 0.0653 (inactive)

Q: And the z-score [11]?
A: -0.546

Q: And the z-score [12]?
A: 0.976 (inactive)

Q: What about the z-score [13] of the same compound?
A: 0.323 (inactive)

Q: What about the composite z-score [14] of the same compound?
A: -0.0591 (inactive)

Q: What about the z-score [15] of the same compound?
A: 1.13 (inactive)

Q: And the z-score [16]?
A: 1.01 (inactive)

Q: What about the z-score [17] of the same compound?
A: -0.198 (inactive)

Q: What about the z-score [18] of the same compound?
A: -0.301 (inactive)

Q: And the z-score [19]?
A: 0.142

Q: What about the composite z-score [20] of the same compound?
A: -0.129

Q: What does the source list for CCOC(=O)C1=CCC(c2cccc3ccccc23)N(S(=O)(=O)c2ccc(C)cc2)C1 (stereo not given)?
A: z-score [1]: -0.989; z-score [2]: -1; z-score [3]: -0.106; z-score [4]: -0.0257; z-score [5]: 0.291; z-score [6]: 1.98; z-score [7]: -0.759 (inactive); z-score [8]: -0.498; z-score [9]: -1.64; z-score [10]: -0.658 (inactive); z-score [11]: -0.739; z-score [12]: 0.66 (inactive); z-score [13]: -1.56 (inactive); composite z-score [14]: -0.384 (inactive); z-score [15]: 0.518 (inactive); z-score [16]: -0.225 (inactive); z-score [17]: -0.601 (inactive); z-score [18]: 0.0759 (inactive); z-score [19]: -3.43; composite z-score [20]: 0.397

Q: With COc1ccc(NN2C(C(O)c3cc(OC)c(OC)c(OC)c3)C=CC3C(=O)N(C4CCCCC4)C(=O)C32)cc1 (stereo not given) as the compound, how does the z-score [1] read?
A: -0.753

Q: What about the z-score [2] of the same compound?
A: -1.42

Q: And the z-score [3]?
A: 1.17

Q: And the z-score [4]?
A: 0.651

Q: And the z-score [5]?
A: -0.177

Q: And the z-score [6]?
A: 0.861

Q: And the z-score [7]?
A: -0.569 (inactive)

Q: And the z-score [8]?
A: 0.00692

Q: And the z-score [9]?
A: -1.78

Q: What about the z-score [10] of the same compound?
A: 0.239 (inactive)

Q: What about the z-score [11] of the same compound?
A: -0.665

Q: What about the z-score [12] of the same compound?
A: -0.376 (inactive)

Q: And the z-score [13]?
A: -0.946 (inactive)

Q: And the composite z-score [14]?
A: -0.41 (inactive)

Q: What about the z-score [15] of the same compound?
A: 0.89 (inactive)

Q: What about the z-score [16] of the same compound?
A: 0.389 (inactive)

Q: And the z-score [17]?
A: -1.02 (inactive)

Q: And the z-score [18]?
A: 0.187 (inactive)

Q: And the z-score [19]?
A: -1.48

Q: What about the composite z-score [20] of the same compound?
A: 0.147

Q: Which results are given for COc1ccc([Si](C)(C)[C@@H]2[C@@H](CCO)O[C@]3(C(=O)N(Cc4ccc(NC(=O)[C@H](C)O)cc4)c4ccccc43)[C@H]2C)cc1?
A: z-score [1]: -2.45; z-score [2]: 1.63; z-score [3]: -2.43; z-score [4]: -2.97; z-score [5]: -2.49; z-score [6]: -1.84; z-score [7]: 0.492 (inactive); z-score [8]: -1.12; z-score [9]: -0.492; z-score [10]: -2.95 (inactive); z-score [11]: -1.84; z-score [12]: -0.177 (inactive); z-score [13]: -6.71 (inactive); composite z-score [14]: -1.07 (inactive); z-score [15]: -0.717 (inactive); z-score [16]: 3.7 (inactive); z-score [17]: 1.26 (inactive); z-score [18]: 0.335 (inactive); z-score [19]: -5.69; composite z-score [20]: -0.0497

Q: For COCCOC(=O)N1C(=O)[C@@]2(c3cc(C#CCC(C(=O)OC)C(=O)OC)ccc31)[C@H](c1ccccc1OCCO)N1[C@H](c3ccccc3)[C@H](c3ccccc3)OC(=O)[C@H]1[C@@H]2C(=O)N1CCCCCCC1, which z-score [1] is on record?
A: 0.579

Q: What about the z-score [2] of the same compound?
A: -0.219

Q: What about the z-score [3] of the same compound?
A: 0.779

Q: What about the z-score [4] of the same compound?
A: -0.895

Q: What about the z-score [5] of the same compound?
A: 0.103

Q: And the z-score [6]?
A: 0.335

Q: And the z-score [7]?
A: 2.19 (inactive)

Q: And the z-score [8]?
A: -0.641

Q: What about the z-score [9] of the same compound?
A: -1.34

Q: What about the z-score [10] of the same compound?
A: 0.719 (inactive)

Q: What about the z-score [11] of the same compound?
A: 1.16

Q: What about the z-score [12] of the same compound?
A: 1.29 (inactive)

Q: And the z-score [13]?
A: 0.883 (inactive)

Q: What about the composite z-score [14] of the same compound?
A: 0.243 (inactive)

Q: And the z-score [15]?
A: 1.48 (inactive)

Q: What about the z-score [16] of the same compound?
A: 2.14 (inactive)

Q: What about the z-score [17] of the same compound?
A: 0.189 (inactive)

Q: What about the z-score [18] of the same compound?
A: 0.364 (inactive)

Q: And the z-score [19]?
A: 1.58

Q: What about the composite z-score [20] of the same compound?
A: 0.361

Q: With Cc1ccc(S[C@]2(C(=O)NC3CC3)CC(=O)N(Cc3cc(C(F)(F)F)cc(C(F)(F)F)c3)[C@@H]2c2ccc(CO)cc2)cc1 as the compound, how does the z-score [1] read?
A: 0.902

Q: What about the z-score [2] of the same compound?
A: 1.69

Q: And the z-score [3]?
A: 0.445

Q: And the z-score [4]?
A: 0.239

Q: And the z-score [5]?
A: 0.16

Q: What about the z-score [6] of the same compound?
A: 0.259

Q: And the z-score [7]?
A: -0.472 (inactive)

Q: What about the z-score [8] of the same compound?
A: -0.718

Q: What about the z-score [9] of the same compound?
A: -0.792

Q: What about the z-score [10] of the same compound?
A: 0.968 (inactive)

Q: What about the z-score [11] of the same compound?
A: 1.1

Q: What about the z-score [12] of the same compound?
A: -1.03 (inactive)

Q: And the z-score [13]?
A: 0.219 (inactive)

Q: What about the composite z-score [14] of the same compound?
A: -2.37 (inactive)

Q: What about the z-score [15] of the same compound?
A: 0.214 (inactive)

Q: What about the z-score [16] of the same compound?
A: -0.921 (inactive)

Q: And the z-score [17]?
A: 0.327 (inactive)

Q: What about the z-score [18] of the same compound?
A: 0.561 (inactive)

Q: And the z-score [19]?
A: 1.25

Q: What about the composite z-score [20] of the same compound?
A: 0.209

Q: For CCOC(=O)C[C@H]1[C@H](OC(=O)c2ccccc2-c2ccccc2)[C@@H](NC(=O)c2ccc(-c3ccccc3)cc2)c2cc(OCCCO)ccc2N1C(=O)Cc1ccc(OC)cc1, which z-score [1] is on record?
A: -0.183

Q: What about the z-score [2] of the same compound?
A: -0.367

Q: What about the z-score [3] of the same compound?
A: 0.29

Q: And the z-score [4]?
A: 0.0542

Q: And the z-score [5]?
A: -0.997

Q: What about the z-score [6] of the same compound?
A: 0.181

Q: What about the z-score [7] of the same compound?
A: -0.421 (inactive)

Q: And the z-score [8]?
A: -0.616

Q: And the z-score [9]?
A: 0.103

Q: And the z-score [10]?
A: 0.0911 (inactive)

Q: What about the z-score [11] of the same compound?
A: -0.235

Q: And the z-score [12]?
A: -0.034 (inactive)

Q: What about the z-score [13] of the same compound?
A: -0.0275 (inactive)

Q: What about the composite z-score [14] of the same compound?
A: -1.29 (inactive)

Q: And the z-score [15]?
A: 0.2 (inactive)

Q: What about the z-score [16] of the same compound?
A: -0.28 (inactive)

Q: What about the z-score [17] of the same compound?
A: -0.489 (inactive)

Q: And the z-score [18]?
A: -0.628 (inactive)

Q: And the z-score [19]?
A: 0.364

Q: And the composite z-score [20]?
A: -0.16

Q: Which results are given for O=C(NCc1ccccc1)[C@@]1(Cc2ccccc2)COC(c2ccc(OCCCO)cc2)=N1?
A: z-score [1]: -1.65; z-score [2]: -2.05; z-score [3]: -2.78; z-score [4]: -3.58; z-score [5]: -3.06; z-score [6]: -2.97; z-score [7]: 0.558 (inactive); z-score [8]: -1.06; z-score [9]: -2.9; z-score [10]: -2.77 (inactive); z-score [11]: -2.41; z-score [12]: 0.0178 (inactive); z-score [13]: -6.53 (inactive); composite z-score [14]: 1.1 (inactive); z-score [15]: 0.162 (inactive); z-score [16]: 3.65 (inactive); z-score [17]: 0.11 (inactive); z-score [18]: -0.762 (inactive); z-score [19]: -5.69; composite z-score [20]: -0.217

— PubChem BioAssay
